SMILES strings stand for the structures. This is part of a sample that, as a whole, favours compounds with a hit. Of some 83,000 tested, about 20% had one in any assay.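 Results are percent growth after 48 hours of single-concentration exposure. 100 means growth as in untreated cells, lower positive values show inhibition; negative values down to -100 show cell death.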 A number with no mark means an inactive call. The source made the active and inactive calls. Rule for the calls: active = growth percent below 10; inactive = the rest.

Consider 15 molecules from PubChem BioAssay (NCI).

The subject of the experiment is MDA-MB-468 breast. The experiment is described as follows: NCI-60 one-dose screen, 48 h (100 = growth as untreated, 0 = no growth, -100 = all killed). Particulars: 10 µM unless noted.
For the molecule `COc1cc(/C=C/C(=O)c2cccc(-n3cc(-c4cc(OC)c(OC)c(OC)c4)[nH]c3=O)c2)cc(OC)c1OC`, the growth is 27.7%.

As for `O=C(N/N=C/c1ccccc1O)C(O)(c1ccccc1)c1ccccc1`, the growth was 38.2%.

With `CCOc1ccc(N2C(=O)CCSC2=S)cc1`, the growth was 97.1%.

Take `CCc1nnc(NC(=O)c2cc(-c3ccc(Cl)cc3Cl)oc2C)s1`: the growth is 94%.

Take `O=S(=O)(O)C(C(I)I)S(=O)(=O)O`: the growth was 95.9%. Next, `COc1ccc(NC(=O)c2sc3nc(C)c(C(=O)CCc4cccc(OC)c4)cc3c2N)cc1`: 29.6%; `CCOc1ccccc1CN1CCc2nc3cc(C(C)(C)C)[nH]n3c(=O)c2C1`: 105%. For `CN1CCN(c2ccc(NC3=C(Cl)C(=O)c4ncccc4C3=O)cc2C#N)CC1` the value was -65% (active). As for `FC(F)(F)c1cccc(Nc2nc3ccccc3nc2Nc2cccc(C(F)(F)F)c2)c1`, the growth is -12.9% (active). Next, `COc1ccc2c(c1)[nH]c(=O)c1c3cccnc3cn21`: 6.19% (active).

As to `COc1ccc(N(c2nc(-c3ccc([N+](=O)[O-])cc3)cs2)C(C)C)cc1`, the growth was 20.4%. Next, `O=C1/C=C/[C@@H](O)[C@@H]2C[C@@H](O)C[C@H]2/C=C/CCC[C@H](CCc2ccc3ncccc3c2)O1`: -5.95% (active); `C[N+]1(CCc2ccccc2)CCC(CCC2CC[N+](C)(CCc3ccccc3)CC2)CC1` (stereo not given): 28.8%. Next, `CCOC(=O)COc1ccc2c(c1)O/C(=C\c1ccc(O)cc1)C2=O`: 91.9%. For `O=C(CSc1nccc(Nc2ccc(S(=O)(=O)Nc3nccs3)cc2)n1)c1ccc(C(F)(F)F)cc1` the value was 97%.
